The target of assay [1] is Rap guanine nucleotide exchange factor 3 (Homo sapiens) (UniProt O95398). Nature of the assay: Confirmatory qHTS for agonist of cAMP-regulated guanine nucleotide exchange factor 3 (EPAC1) (AID 1645881).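 Also: EPAC1 catalysed release of BODIPY-GDP from Rap1B seen as fluorescence loss; 100% = effect of cAMP agonist control; nearly all actives have a fitted effect of over 75% in size.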 On the technique in general: In qHTS, concentration-response curves come from the screen itself.
Rap guanine nucleotide exchange factor 3 (Homo sapiens), sequence (O95398 whole entry, looked up): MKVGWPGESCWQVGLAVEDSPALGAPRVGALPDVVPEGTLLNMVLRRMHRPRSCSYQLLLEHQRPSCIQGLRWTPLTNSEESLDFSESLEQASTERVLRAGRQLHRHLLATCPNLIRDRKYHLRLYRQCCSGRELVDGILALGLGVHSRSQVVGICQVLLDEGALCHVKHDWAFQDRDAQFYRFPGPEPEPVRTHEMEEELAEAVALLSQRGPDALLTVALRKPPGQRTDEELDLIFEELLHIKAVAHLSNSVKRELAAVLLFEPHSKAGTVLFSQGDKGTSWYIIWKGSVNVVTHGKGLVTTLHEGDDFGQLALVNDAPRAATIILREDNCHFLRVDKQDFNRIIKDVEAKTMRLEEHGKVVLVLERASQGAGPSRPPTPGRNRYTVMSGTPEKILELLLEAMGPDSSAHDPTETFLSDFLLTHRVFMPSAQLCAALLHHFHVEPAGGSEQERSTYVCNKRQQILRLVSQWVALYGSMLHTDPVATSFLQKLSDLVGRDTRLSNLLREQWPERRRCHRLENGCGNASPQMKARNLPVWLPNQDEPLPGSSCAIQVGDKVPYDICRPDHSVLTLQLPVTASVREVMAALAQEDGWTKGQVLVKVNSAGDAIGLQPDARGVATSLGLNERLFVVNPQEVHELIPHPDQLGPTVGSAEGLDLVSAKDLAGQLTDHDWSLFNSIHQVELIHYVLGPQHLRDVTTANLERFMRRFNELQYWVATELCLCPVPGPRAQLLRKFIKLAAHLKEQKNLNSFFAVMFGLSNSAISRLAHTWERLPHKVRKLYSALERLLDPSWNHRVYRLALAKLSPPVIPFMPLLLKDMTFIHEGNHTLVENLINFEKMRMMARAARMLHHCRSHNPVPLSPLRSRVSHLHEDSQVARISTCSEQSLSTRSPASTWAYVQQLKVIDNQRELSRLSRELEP
Assay [2] deals with Rap guanine nucleotide exchange factor 4 (Homo sapiens) (UniProt Q8WZA2). The experiment in a line: Confirmatory qHTS for agonist of cAMP-regulated guanine nucleotide exchange factor 4 (EPAC2) (AID 1645884). Also: % is scaled to controls: 0 for no effect and ±100 for the full control effect; nearly all actives have a fitted effect of over 65% in size.
Rap guanine nucleotide exchange factor 4 (Homo sapiens), sequence (Q8WZA2 whole entry, looked up): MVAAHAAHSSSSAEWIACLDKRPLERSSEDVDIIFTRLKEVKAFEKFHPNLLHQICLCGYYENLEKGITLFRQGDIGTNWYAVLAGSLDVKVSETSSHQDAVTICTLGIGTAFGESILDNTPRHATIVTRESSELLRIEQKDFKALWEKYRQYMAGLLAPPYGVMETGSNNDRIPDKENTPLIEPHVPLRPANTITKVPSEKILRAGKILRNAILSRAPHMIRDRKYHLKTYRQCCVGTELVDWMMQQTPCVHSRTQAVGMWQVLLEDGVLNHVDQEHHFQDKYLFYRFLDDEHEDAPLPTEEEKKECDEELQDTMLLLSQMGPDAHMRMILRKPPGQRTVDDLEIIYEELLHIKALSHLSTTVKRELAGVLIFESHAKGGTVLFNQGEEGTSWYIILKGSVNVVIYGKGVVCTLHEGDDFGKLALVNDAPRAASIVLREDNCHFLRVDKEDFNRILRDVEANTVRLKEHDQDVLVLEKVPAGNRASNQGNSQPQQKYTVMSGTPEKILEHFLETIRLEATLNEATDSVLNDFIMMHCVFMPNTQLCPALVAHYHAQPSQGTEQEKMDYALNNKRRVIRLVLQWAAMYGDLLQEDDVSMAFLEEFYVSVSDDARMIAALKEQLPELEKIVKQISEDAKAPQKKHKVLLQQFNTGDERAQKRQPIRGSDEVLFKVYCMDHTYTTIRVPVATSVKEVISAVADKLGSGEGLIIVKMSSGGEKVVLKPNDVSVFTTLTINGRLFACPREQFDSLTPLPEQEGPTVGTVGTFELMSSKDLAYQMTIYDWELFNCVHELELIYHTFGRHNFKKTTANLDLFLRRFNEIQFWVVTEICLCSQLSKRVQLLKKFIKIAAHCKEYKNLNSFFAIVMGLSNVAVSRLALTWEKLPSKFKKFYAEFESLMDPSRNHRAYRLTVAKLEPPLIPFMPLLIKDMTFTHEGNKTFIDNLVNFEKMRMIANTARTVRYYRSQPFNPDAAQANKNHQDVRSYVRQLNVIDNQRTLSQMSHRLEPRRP
Assay [3] shares this target. Nature of the assay: Confirmatory qHTS for antagonist of cAMP-regulated guanine nucleotide exchange factor 4 (EPAC2) (AID 1645885). Also: nearly all actives have a fitted effect of over 25% in size. Also: potency is read from the fitted curve at half-maximal effect. As to activity change, negative = inhibition: % is scaled to controls: 0 for no effect and ±100 for the full control effect.
In assay [4] the target is Rap guanine nucleotide exchange factor 3 (Homo sapiens) (UniProt O95398). Nature of the assay: Counterscreen qHTS for antagonist of cAMP-regulated guanine nucleotide exchange factor 3 (EPAC1) (AID 1645888). Also: % of control where 0% means no effect. In short, it runs like this: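 Measured: fluorescence of BODIPY-GDP bound to Rap1B, which falls as exchange proceeds. Conditions include 50 uM competing GDP, 5 and 30 min reads, and a later cAMP challenge for antagonist detection.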

Results on 26 molecules are retold here after PubChem BioAssay (NCATS).

Results filed as inconclusive are left out. Values without a mark were called inactive. Active and inactive are the calls of the source. Calls follow the shape of the dose curve; as a rule, active = well fitted curve in the direction sought with a large enough effect; inconclusive = small, poorly fitted or top-dose-only effect, or another doubt; inactive = no such curve, though single readings can be large; an effect the other way counts as inactive or inconclusive.

With `O=C(CSc1nnc(-c2cnccn2)n1Cc1ccco1)c1ccc(Cl)cc1`, the Potency result in assay [1], in assay [2], in assay [3] and in assay [4] was “inactive” throughout.
With `COc1ccc(OCc2nc3ccccc3n2Cc2ccc(C(C)(C)C)cc2)cc1`, the Potency result in assay [1], in assay [2], in assay [3] and in assay [4] was “inactive” each time.
For the molecule `Cc1ccc(NC(=O)CC2S/C(=N/N=C3\CCCc4ccccc43)NC2=O)cc1` (centres undefined), the Potency result in assay [1] and in assay [3] was “inactive” in each case. The activation in assay [2] was 0% [at 17.1 µM, percent relative to cAMP agonist control]. Further, the activity change, negative = inhibition in assay [4] is -9.99% [at 30.8 µM].
Regarding `COc1ccccc1-c1oc2ccccc2c1C#CC(C)(C)O`, the Potency entry in assay [1], in assay [2], in assay [3] and in assay [4] was “inactive” in each case.
As to `O=c1[nH][nH]c(-c2ccccc2O)c1C(C[N+](=O)[O-])c1ccc(Br)cc1` (centres undefined), the Potency entry in assay [1], in assay [2], in assay [3] and in assay [4] was “inactive” each time.
As for `COc1ccccc1C(=O)Nc1nnc(SCc2cc(=O)c3ccccc3[nH]2)s1`, the Potency result in assay [1], in assay [2] and in assay [4] was “inactive” each time. Besides, in assay [3], the outcome was “inactive [at 12.7 µM]”.
In the case of `Cc1ccc(C(C[N+](=O)[O-])c2c(-c3ccccc3O)[nH][nH]c2=O)cc1` (centres undefined), in assay [1], the Potency entry was “inactive”. The activation in assay [2] was 3.05% [at 17.1 µM, percent relative to cAMP agonist control]. Further, the Potency in assay [3] was 3.38 µM (active). The activity change, negative = inhibition in assay [4] is -0.345% [at 30.8 µM].
On to `CC(C)CC1C(=O)N(Cc2cn(Cc3ccco3)nn2)CCS(=O)(=O)N1Cc1ccc(-c2ccccc2)cc1` (centres undefined), for which the Potency entry in assay [1], in assay [2] and in assay [4] was “inactive” each time. For the same molecule, in assay [3], the Potency is 19 µM (active).
As to `CC1=NN(c2ccc(C)c(C)c2)C(=O)C1C(c1cccc(O)c1)C1C(=O)N(c2ccc(C)c(C)c2)N=C1C` (centres undefined), the Potency result in assay [1] and in assay [3] was “inactive” in each case. For the same molecule, the activation in assay [2] is 7.48% [at 17.1 µM, percent relative to cAMP agonist control]. Moreover, in assay [4], the activity change, negative = inhibition was 19.9% [at 30.8 µM].
With `S=c1[nH]nc(-c2cc(-c3ccccc3)n[nH]2)n1/N=C/c1cccc(Cl)c1`, the Potency result in assay [1], in assay [2], in assay [3] and in assay [4] was “inactive” in each case.
In the case of `CCN1CCc2c(sc(NC(=O)c3cc4ccccc4cc3OC)c2C(N)=O)C1`, the Potency result in assay [1] and in assay [3] was “inactive” each time. Also, the activation in assay [2] is 8.91% [at 17.1 µM, percent relative to cAMP agonist control]. Moreover, the activity change, negative = inhibition in assay [4] was -3.83% [at 30.8 µM].
For `COc1ccc(Cn2c(-c3ccc(C)cc3)nc3c(c(=O)c4ccccc4n3C)c2=O)cc1`, the Potency result in assay [1] and in assay [3] was “inactive” each time. Besides, in assay [2], the activation was -1.59% [at 17.1 µM, percent relative to cAMP agonist control]. The activity change, negative = inhibition in assay [4] is -16.2% [at 30.8 µM].
`Cc1cc(CSc2ccc(Cl)cc2)ccc1N`: the Potency result in assay [1], in assay [2], in assay [3] and in assay [4] was “inactive” throughout.
For the molecule `COc1cc(-c2cc(OC)c3c(C)oc(C)c3c(=O)c2)ccc1OC(=O)c1ccccc1F`, the Potency entry in assay [1], in assay [2] and in assay [4] was “inactive” each time. For the same molecule, the outcome in assay [3] is “inactive [at 12.7 µM]”.
For `O=S1(=O)N=C(N(Cc2cccs2)c2ccc(O)cc2)c2ccccc21`, the Potency entry in assay [1], in assay [2], in assay [3] and in assay [4] was “inactive” each time.
Turning to `COC(=O)CC1(C(=O)OC)Oc2ccc(Br)cc2C(=O)N1c1cccc(Cl)c1Cl` (centres undefined), the Potency entry in assay [1], in assay [2] and in assay [4] was “inactive” each time. Besides, in assay [3], the Potency was 1.69 µM (active).
As for `CCSc1nc2c([nH]c3ccccc32)c(=O)n1-c1cccc(OC)c1`, the Potency entry in assay [1], in assay [2], in assay [3] and in assay [4] was “inactive” each time.
For the molecule `Oc1ccc(-c2nc(-c3ccc(O)c(O)c3)cs2)cc1`, the Potency result in assay [1], in assay [2], in assay [3] and in assay [4] was “inactive” each time.
For the molecule `O=C(CSc1nc(-c2ccccc2)nc2c1Cc1ccccc1O2)Nc1ccc(C(=O)O)cc1`, the Potency entry in assay [1], in assay [2], in assay [3] and in assay [4] was “inactive” each time.
`COc1ccc(NC(=O)c2ccco2)cc1NC(=O)C(C)Oc1ccc(Cl)cc1Cl` (centres undefined): the Potency result in assay [1], in assay [2], in assay [3] and in assay [4] was “inactive” throughout.
As to `COc1cccc(/C=C2\SC(=S)NC2=O)c1OS(=O)(=O)c1ccc(NC(C)=O)cc1`, the Potency entry in assay [1] and in assay [3] was “inactive” throughout. In assay [2], the activation is 5.66% [at 17.1 µM, percent relative to cAMP agonist control]. In assay [4], the activity change, negative = inhibition is -18.9% [at 30.8 µM].
Turning to `Cc1cc(C)c(S(=O)(=O)c2ccccc2)c(OC(=O)c2c(F)cccc2F)n1`, the Potency result in assay [1] and in assay [3] was “inactive” each time. Besides, in assay [2], the activation was -4.73% [at 17.1 µM, percent relative to cAMP agonist control]. Moreover, the activity change, negative = inhibition in assay [4] is 8% [at 30.8 µM].
On to `COc1cc(C2NC(=O)c3c(sc4c3CCN(C)C4)N2)cc(Br)c1OC(=O)c1ccc(C)cc1` (centres undefined), for which the Potency entry in assay [1], in assay [2] and in assay [4] was “inactive” each time. In assay [3], the outcome is “inactive [at 12.7 µM]”.
Regarding `CCCN(CC(=O)Nc1ccccc1OC)C(=O)c1cccc(S(=O)(=O)Nc2ccc(OC)cc2)c1`, the Potency result in assay [1], in assay [2], in assay [3] and in assay [4] was “inactive” each time.
Take `Cc1nc(-c2ccc(Cl)cc2)sc1CCNC(=O)c1cccs1`: the Potency result in assay [1], in assay [2], in assay [3] and in assay [4] was “inactive” in each case.
As for `Oc1ccc(NCc2cccc(OCc3ccccc3)c2)cc1`, the Potency result in assay [1], in assay [2], in assay [3] and in assay [4] was “inactive” in each case.
